BAZ2B block – inhibitors of human BAZ2B bromodomain | Potency, µM (titrated, usually from 114 µM), usual class: inhibitors | 4.4% of 360,000 active | AlphaScreen BAZ2B-H3K14Ac peptide displacement | AID 504333; note: nearly all actives have a fitted effect of over 60% in size
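BAZ2B 50 nM plus b-H3(5-23)K14Ac 50 nM, PBS pH 7.4/0.01% Tween-20, 30 min RT; compound added (max 110 uM), 30 min RT; streptavidin donor/Ni-chelate acceptor beads 10 ug/mL final, 20 min dark; AlphaScreen read.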
HP1b binding inh – inhibitors of HP1-beta chromodomain binding to methylated histone tails; P83916; AlphaScreen HP1-beta / biotin-H3K9me3 peptide binding; Potency, µM (series often up to 114 µM), hits mostly inhibitors; 0.56% of 390,000 active; note: nearly all actives have a fitted effect of over 70% in size
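Compound inhibition of the preformed complex between 50 nM HP1-beta and 50 nM biotinylated H3K9me3 peptide was read by AlphaScreen. Buffer was PBS pH 7.4 with 0.01% Tween-20. Incubations ran 30 min at room temperature, with 10 ug/mL donor/acceptor beads.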
VDR inhibitor – inhibitors of human vitamin D receptor | VDR-SRC2-3 peptide fluorescence polarization, 2 h | Potency, µM, actives largely listed as inhibitors | 0.93% of 400,000 active | AID 504847
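Fluorescence polarization assay measuring small-molecule disruption of VDR binding to the coregulator peptide SRC2-3. Compounds were pin-transferred (23 nl) into the reagent mix and incubated 2 h at room temperature before reading.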
PLK1 PBD inh – inhibitors of human PLK1 polo-box domain binding. AID 720504. Potency, µM, most hits filed as inhibitors. Plk1 PBD binding of FITC phosphopeptide, fluorescence polarization. P53350. 2.8% of 360,000 active; note: series mostly up to about 57 µM; nearly all actives have a fitted effect of over 65% in size
JMJD2A Tudor inh – JMJD2A Tudor domain (human) inhibition | O75164 | 4.4% of 390,000 active | Potency, µM (highest dose often 114 µM), hits mostly inhibitors | AlphaScreen JMJD2A-Tudor / H3K4me3 peptide binding; note: nearly all actives have a fitted effect of over 50% in size
Target sequence (O75164 whole entry, looked up, the tested form may be a part): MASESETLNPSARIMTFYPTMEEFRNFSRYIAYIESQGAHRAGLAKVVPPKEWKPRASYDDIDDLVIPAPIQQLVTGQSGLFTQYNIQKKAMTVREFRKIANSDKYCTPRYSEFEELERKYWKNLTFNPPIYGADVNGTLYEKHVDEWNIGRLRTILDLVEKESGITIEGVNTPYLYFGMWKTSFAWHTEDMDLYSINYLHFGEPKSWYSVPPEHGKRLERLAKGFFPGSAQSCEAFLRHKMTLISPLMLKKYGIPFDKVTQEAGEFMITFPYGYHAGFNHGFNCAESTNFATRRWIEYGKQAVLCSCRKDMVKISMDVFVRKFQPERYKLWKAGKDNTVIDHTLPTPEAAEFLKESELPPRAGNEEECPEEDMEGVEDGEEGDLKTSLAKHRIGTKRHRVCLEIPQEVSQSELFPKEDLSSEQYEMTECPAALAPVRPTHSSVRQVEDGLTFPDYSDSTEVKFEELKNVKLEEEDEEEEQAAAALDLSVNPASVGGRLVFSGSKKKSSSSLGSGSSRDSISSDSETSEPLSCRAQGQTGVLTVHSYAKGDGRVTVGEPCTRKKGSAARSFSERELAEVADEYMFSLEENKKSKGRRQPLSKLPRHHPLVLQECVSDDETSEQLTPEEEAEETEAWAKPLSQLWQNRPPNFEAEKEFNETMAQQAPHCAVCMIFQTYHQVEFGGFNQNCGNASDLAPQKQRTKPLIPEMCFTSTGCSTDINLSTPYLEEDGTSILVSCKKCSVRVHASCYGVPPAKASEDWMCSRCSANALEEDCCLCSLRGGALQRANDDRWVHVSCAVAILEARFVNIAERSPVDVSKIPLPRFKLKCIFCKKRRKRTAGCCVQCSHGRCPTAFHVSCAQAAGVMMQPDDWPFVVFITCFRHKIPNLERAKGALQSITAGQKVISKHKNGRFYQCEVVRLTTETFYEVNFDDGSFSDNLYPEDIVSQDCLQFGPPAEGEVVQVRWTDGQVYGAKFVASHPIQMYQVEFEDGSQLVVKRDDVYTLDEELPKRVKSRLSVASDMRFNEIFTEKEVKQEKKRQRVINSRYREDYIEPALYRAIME
G9a inh – G9a (human) methyltransferase inhibition | G9a H3K9 monomethylation, AlphaScreen, 2 h | Potency, µM (highest dose often 102 µM), usual class: inhibitors | 8.8% of 350,000 active; note: nearly all actives have a fitted effect of over 75% in size
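Enzyme 20 nM + cpd, 15 min RT; add b-H3K9 pep 500 nM / SAM 20 uM; 2 h RT; anti-H3K9me1 Ab 0.5 ug/mL + SA donor / anti-rabbit acceptor beads 20 ug/mL each, 10 min; AlphaScreen read.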
VDR confirm – confirmation of human vitamin D receptor inhibitors; VDR-coactivator inhibition assay, qHTS confirmation; 89% of 840 active; Potency, µM, most hits filed as inhibitors; shares compounds with VDR inhibitor
VDR FP fluor – VDR (human) coactivator binding inhibition, fluorescein polarization. shares compounds with VDR inhibitor. VDR-coactivator binding, fluorescein fluorescence polarization. Potency, µM (highest dose often 57.1 µM), usual class: inhibitors. 48% of 840 active. AID 602200
VDR bla reporter – inhibits human VDR in beta-lactamase reporter cells. shares compounds with VDR inhibitor. VDR beta-lactamase reporter cells, FRET ratio; cells co-treated with VDR agonist LG190178. Potency, µM (titrated, usually from 46.1 µM), most hits filed as inhibitors. 23% of 840 active. AID 602202
VDR cytotox – counter-screen for vitamin D receptor inhibitors: cytotoxicity. Potency, µM (doses to about 48.3 µM), usual class: cytotoxic. shares compounds with VDR inhibitor. 18% of 840 active. cytotoxicity counter-screen, cell viability, qHTS. AID 602204; note: nearly all actives have a fitted effect of over 75% in size
Hits are given with their value; – = inactive; ? = inconclusive; · = not tested or not shown; [ ] = another dose, or the depositor's remark. Hits are enriched below; roughly 11% of the tested compounds scored in any of these assays. Calls come from the whole dose curve; as a rule, active = well fitted curve in the direction sought with a large enough effect; inconclusive = small, poorly fitted or top-dose-only effect, or another doubt; inactive = no such curve, though single readings can be large; an effect the other way counts as inactive or inconclusive.

SMILES | BAZ2B block | HP1b binding inh | VDR inhibitor | PLK1 PBD inh | JMJD2A Tudor inh | G9a inh | VDR confirm | VDR FP fluor | VDR bla reporter | VDR cytotox
COc1ccc(C(=O)c2coc3c2C(=O)C(=O)c2ccccc2-3)cc1 | 25.1µM | ? | ? | ? | ? | · | 6.31 | 3.16µM | ? | –
COC(=O)C1=C(NC(=O)CCCCl)CCS1 | – | – | – | – | – | – | · | · | · | ·
CCn1nc(C)cc1-c1nnc(Sc2ncc([N+](=O)[O-])s2)n1C | – | – | 7.94µM | ? | ? | 6.31µM | 4.74 | 3.55µM | 3.66µM | ?
COc1cccc(/C=C2\C(=O)N(c3cccc(C)c3)C(=O)c3ccccc32)c1 | ? | – | ? | 2.7µM | – | 18µM | 7.9 | 3.2µM | – | –
COc1ccc(/C=N/NC(=O)c2ccc(Br)o2)cc1Cn1cc([N+](=O)[O-])cn1 | – | – | – | – | – | – | · | · | · | ·
C=CCN1C(=O)c2ccc(C(=O)NCCc3ccc(F)cc3)cc2C1=O | · | – | – | – | – | · | · | · | · | ·
COc1cc(OC)c(NS(=O)(=O)c2ccc3c(c2)NC(=O)CCS3)cc1Cl | – | – | – | · | – | – | · | · | · | ·
C=CCn1c(CSc2nc3ccccc3s2)nnc1SCC(=O)OCC | – | – | – | – | – | ? | · | · | · | ·
CN1C(=O)C(Cl)(Cl)C(=O)c2ccccc21 | 40µM | – | 4µM | 12µM | 28µM | 1µM | 3.4 | ? | – | –
COc1cccc(C(NC(C)=O)c2nc(-c3cccc(C(=O)O)c3)cs2)c1 (stereo not drawn) | · | · | · | – | · | · | · | · | · | ·
C=CCn1c(O)c(C2=c3ccccc3=NC2=O)c2ccccc21 | 6.31µM | ? | 20µM | 16.8µM | 10µM | 6.31µM | 16.8 | ? | ? | ?
CC(C)Cn1nc(NC(=O)c2cccc(Cl)c2)c2cc3ccccc3nc21 | – | – | – | · | – | – | · | · | · | ·
COc1cccc(NC(=O)C2=C(C)C(=O)OC23CCN(C(C)=O)CC3)c1 | – | – | – | · | – | – | · | · | · | ·
CC(C)(C)C(=O)NC(=S)Nc1sc2c(c1C#N)CCCCC2 | – | – | ? | – | – | ? | · | · | · | ·
CCN(CC)S(=O)(=O)c1ccc(O)c(NS(=O)(=O)c2ccccc2F)c1 | – | ? | 79µM | 24µM | – | 1.4µM | 17 | – | – | –
O=C(CCS(=O)(=O)c1nc(-c2cccs2)cc(C(F)(F)F)n1)Nc1cc(Br)ccc1O | – | – | 11.2µM | · | – | ? | 3.16 | 3.55µM | – | ?
Cc1nc2c(=O)[nH]c(=S)n(C)c2nc1C | – | – | 50µM | 3µM | 50µM | 7.1µM | 15 | ? | – | ?
Cn1c(N)c(C(=O)Nc2ccc(-c3ccccc3)cc2)sc1=S | 50µM | ? | ? | 15µM | 50µM | 8.9µM | 18 | 22µM | ? | ?
COc1cccc(CNC(=O)Cc2c(C(=O)O)c(C)cn2C)c1 | – | – | – | · | – | – | · | · | · | ·
CC(C)N=C1NN=C(c2ccc(F)cc2)CS1 | – | – | ? | – | – | ? | · | · | · | ·
Cc1ccc(C(=O)NNC(=O)c2ccncc2)cc1C | – | – | – | – | – | – | · | · | · | ·
C/C(=N\NC(N)=O)C1CC(CC(C)C)C(=O)O1 (stereo not drawn) | – | – | – | – | – | –[12.7 µM] | · | · | · | ·
C=C(C)[C@@H]1C2=CC(C(=O)OC)=C(C[C@@H](C(=C)C)[C@H]3O[C@H]3C3=C[C@H]1OC3=O)O2 | · | – | 20µM | · | – | · | 7.1 | 14µM | ? | 17µM
O=C(/C=C/c1ccc(OCc2ccccc2)c(OCc2ccccc2)c1)c1cccnc1 | ? | – | ? | – | – | – | 7.1 | 4µM | – | –
CCOC1=C2[C@@H](CN(S(=O)(=O)c3ccc(C)cc3)[C@H]2c2ccccc2)[C@H]2C(=O)N(Cc3ccccc3)C(=O)[C@H]2C1 | · | · | · | – | · | · | · | · | · | ·
SMILES | BAZ2B block | HP1b binding inh | VDR inhibitor | PLK1 PBD inh | JMJD2A Tudor inh | G9a inh | VDR confirm | VDR FP fluor | VDR bla reporter | VDR cytotox
CC(C)c1nnc(NC(=O)c2nc(S(=O)(=O)Cc3ccc(F)cc3)ncc2Cl)s1 | – | – | 10µM | – | ? | 8.9µM | 7.5 | 3.5µM | 16µM | 10µM
O=C(Oc1ccccc1/C=C\C(=O)c1cc2ccccc2o1)c1ccccc1 | – | – | ? | – | – | ? | 4 | ? | ? | –
Cc1ccc(NC(=O)NN2CCN(C)CC2)cc1C | – | – | – | – | – | – | · | · | · | ·
O=C(O)CN1C(=O)/C(=C\c2cc(Br)ccc2OCc2ccc(Cl)cc2Cl)SC1=S | 25µM | ? | 45µM | 12µM | 20µM | –[0.501 µM] | 17 | 18µM | – | ?
Cc1cc(O)c(C(=O)/C=C/c2ccc(C(C)C)cc2)c(=O)o1 | – | – | ? | – | – | – | 6.3 | ? | ? | –
COc1ccc(C(C2C(=O)CC(C)(C)CC2=O)C2C(=O)CC(C)(C)CC2=O)cc1COCC(F)(F)F | – | – | 20µM | 6.7µM | – | ? | 6 | ? | – | –
CCCCCCCCC(=O)N/N=C/c1ccccn1 | – | – | – | – | – | – | · | · | · | ·
O=C(Oc1ccccc1/C=C\C(=O)c1cc2ccccc2o1)c1cccc(F)c1 | – | – | 28µM | – | – | – | 11 | ? | ? | ?
Cc1ccc(S(=O)(=O)Oc2ccc(/C=C3\C(=N)N4N=C(S(C)(=O)=O)SC4=NC3=O)cc2)cc1 | 50µM | – | 50µM | 15µM | 35µM | 13µM | ? | 3.2µM | – | ?
CCc1cc2c(SCC(=O)Nc3cc(C)on3)ncnc2s1 | – | – | – | – | – | – | · | · | · | ·
CSc1nnc(-c2cccn(Cc3ccccc3)c2=O)o1 | – | – | – | ? | – | – | · | · | · | ·
[O-]/[N+](=C\c1ccncc1)c1ccc(Br)cc1 | ? | – | 45µM | 21µM | – | 40µM | 9.5 | ? | – | –
CN(C(=O)CNC(=O)c1ccc(Br)o1)C1CCCCC1 | – | – | – | – | – | ? | · | · | · | ·
CCOC(=O)c1ccc(S(=O)(=O)Nc2cc(S(=O)(=O)N3CCOCC3)ccc2O)cc1 | · | ? | 45µM | 5.3µM | ? | · | 8.4 | ? | – | –
CCOC(=O)c1sc(N)c(C(=O)Nc2ccccc2OC)c1C | ? | 5.6µM | 71µM | 4.7µM | 56µM | 2.8µM | 11 | ? | – | ?
Cc1ccc(C(=O)/C=C/c2ccc3ncccc3c2)cc1 | – | – | 22.4µM | – | – | ? | 11.9 | ? | ? | ?
